In PubChem BioAssay (EPA / NIEHS):
Where “and” joins values, the source holds several entries; their conditions need not be identical. Equal entries are not always repeated. Some compounds were tested as several samples or in several runs, with calls that do not always agree. Calls of active or inactive are those of the source. How the source made its calls: active means hit-call score of the fitted dose curve at least 0.9, where 1 is the maximum; inactive means score below 0.9.

Assays:
[1] = APR_HepG2_CellLoss_72hr: Apredica 72-hour HepG2 Assay for Cell Loss (AID 2282915); details: high-content imaging
Method in brief: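 Cell number comes from Hoechst 33342-labelled nuclei, imaged at 20x after 3.7% formaldehyde fixation. Dosing was 0.39–200 uM, ten concentrations in duplicate, 0.5% DMSO final, for 72 h. Bidirectional fit relative to DMSO baseline.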

[2] = APR_HepG2_P-H2AX_72hr: Apredica 72-hour HepG2 Assay for H2AX Phosphorylation (AID 2282916); details: imaging, actives raise or lower the signal;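 further: phospho-histone H2A.x immunostain intensity per cell marking DNA damage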
Method in brief: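 Phospho-histone H2A.x immunofluorescence, multiplexed with Hoechst and c-Jun, quantified by high-content imaging. Compounds applied to HepG2 for 72 h across ten concentrations (0.39–200 uM, 0.5% DMSO), in duplicate; DMSO baseline.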

[3] = APR_HepG2_MitoMembPot_72hr: Apredica 72-hour HepG2 Assay for Mitochondrial Membrane Potential (AID 2282917); details: imaging, actives raise or lower the signal
Method in brief: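 Membrane potential read by MitoTracker Red CMXRos (250 nM, 30 min, pre-fixation) fluorescence imaging of HepG2 after 72 hr exposure. Ten concentrations, 0.39–200 uM, duplicate wells, 0.5% DMSO; fitted in both directions against DMSO baseline.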

[4] = APR_HepG2_MitoticArrest_72hr: Apredica 72-hour HepG2 Assay for Mitotic Arrest (AID 2282918); details: high-content imaging, actives raise or lower the signal
Method in brief: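 Read-out is phospho-histone H3 immunofluorescence with Hoechst nuclear segmentation, imaged at 20x. Human HepG2 liver cells received ten concentrations (0.39–200 uM, final DMSO 0.5% v/v) for 72 hr before fixation. Gain or loss of signal was fitted relative to DMSO.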

[5] = APR_HepG2_MicrotubuleCSK_72hr: Apredica 72-hour HepG2 Assay for Microtubule CSK Stabilty (AID 2282919); details: HepG2 microtubule cytoskeleton, high-content imaging, actives raise or lower the signal
Method in brief: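 High-content imaging of alpha-tubulin staining in fixed HepG2 cells after 72 hr treatment with ten concentrations from 0.39 to 200 uM (0.5% DMSO). Fitting was bidirectional against DMSO; taxol served as positive control.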

[6] = APR_HepG2_P-H2AX_24hr: Apredica 24-hour HepG2 Assay for H2AX Phosphorylation (AID 2282920); details: high-content imaging, actives raise or lower the signal
Method in brief: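 HepG2, 24 hr, cpd 0.39–200 uM (10 conc, duplicate), DMSO 0.5% v/v final. Fix 3.7% formaldehyde, Triton X-100 permeabilize, anti-phospho-H2A.x 1:200 + Hoechst 2 ug/mL. Imaged, bidirectional fit vs DMSO.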

[7] = APR_HepG2_StressKinase_72hr: Apredica 72-hour HepG2 Assay for Stress Kinase (AID 2282921); details: HepG2 stress kinase (phospho-c-Jun) imaging, actives raise or lower the signal
Method in brief: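 Stress kinase signal is phospho-c-Jun immunofluorescence (1:500 primary, Cy3 secondary) in fixed, permeabilized human HepG2 cells imaged at 20x. Exposure lasted 72 hr over ten concentrations from 0.39 to 200 uM, 0.5% DMSO, in duplicate. Bidirectional fit versus DMSO.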

[8] = APR_HepG2_MitoMass_72hr: Apredica 72-hour HepG2 Assay for Mitochondrial Mass (AID 2282924); details: high-content imaging, actives raise or lower the signal;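 further: MitoTracker Red CMXRos stain intensity per cell imaged as mitochondrial mass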
Method in brief: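 Readout is imaged MitoTracker Red (250 nM, 30 min, pre-fixation) signal, fitted bidirectionally against DMSO baseline. Human HepG2 liver cells received compound 0.39–200 uM in duplicate for 72 hr, final DMSO 0.5%.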

[9] = APR_HepG2_NuclearSize_72hr: Apredica 72-hour HepG2 Assay for Nuclear Size (AID 2282925); details: high-content imaging, actives raise or lower the signal
Method in brief: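 Nuclear size was read by high-content imaging of Hoechst 33342 stain after formaldehyde fixation. Compounds ran 72 h on HepG2 at 0.39 to 200 uM, with final DMSO 0.5% v/v. Curves fitted both directions relative to DMSO control.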

[10] = ATG_CRE_CIS: Attagene CIS-FACTORIAL HepG2 Assay for human cAMP Responsive Element (CRE) binding protein 3 (AID 2282926); details: HepG2 CRE cis-reporter, Attagene multiplexed mRNA; actives raise or lower the signal
Method in brief: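 Assay format: transient reporter transfection of HepG2, 24 h treatment, total RNA isolation with DNase I step. Reporter abundance read by fluorescence after PCR and capillary separation; DMSO-normalised gain or loss fitting.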

[11] = molecular target: CCAAT/enhancer-binding protein beta (Homo sapiens) (UniProt P17676); assay: ATG_C_EBP_CIS: Attagene CIS-FACTORIAL HepG2 Assay for human CCAAT/Enhancer Binding Protein (C/EBP) beta (AID 2282927); details: HepG2 Attagene cis-factorial transcription factor reporter; actives raise or lower the signal
Method in brief: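 Changes in reporter mRNA, rather than exogenous chimeric receptor activity, reflect native C/EBP signalling in transfected HepG2 cells dosed for 24 h; transcripts are detected by RT-PCR and capillary electrophoresis.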

[12] = ATG_CMV_CIS: Attagene CIS-FACTORIAL HepG2 Assay for human CMV (Internal Marker) (AID 2282928); details: HepG2 CMV promoter reporter, transcription factor profiling; actives raise or lower the signal;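 further: endpoint acts as a background internal control marker rather than a target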
Method in brief: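 Readout: fluorescent reporter cDNA fragments separated by capillary electrophoresis after RT-PCR and HpaI cut. Cells: HepG2 carrying transfected cis-promoter reporter constructs, dosed 24 h. Endpoint serves as background internal-marker control, fit bidirectionally versus DMSO.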

[13] = ATG_DR4_LXR_CIS: Attagene CIS-FACTORIAL HepG2 Assay for human Liver X Receptor (LXR), DR4 submotif (AID 2282929); details: HepG2 Attagene DR4 cis-reporter, mRNA transcription; actives raise or lower the signal
Method in brief: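 The endpoint is DR4-element-driven reporter transcripts after 24 h chemical exposure of transfected HepG2 cells. These were measured via RT-PCR and capillary electrophoresis, and gain or loss of signal was fitted relative to DMSO controls.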

[14] = molecular target: Aryl hydrocarbon receptor (Homo sapiens) (UniProt P35869); assay: ATG_Ahr_CIS: Attagene CIS-FACTORIAL HepG2 Assay for human Aryl Hydrocarbon Receptor (Ahr) (AID 2282930); details: HepG2 AhR cis-factorial reporter transcription; actives raise or lower the signal
Method in brief: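 HepG2, transient MRTU (cis) transfection, 24 h exposure. RNA → cDNA → PCR → 6-FAM primer extension → HpaI 2 h 37 C → CE. Fit: bidirectional, DMSO baseline.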

[15] = ATG_AP_1_CIS: Attagene CIS-FACTORIAL HepG2 Assay for human Activator Protein 1 (AP-1) (AID 2282931); details: HepG2 Attagene cis-factorial AP-1 reporter mRNA; actives raise or lower the signal
Method in brief: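 Readout is reporter transcript level from endogenous transcription factor activity, quantified by RT-PCR with fluorescent primer extension and capillary electrophoresis. Transiently transfected HepG2 cells, 24 h exposure. Curves fitted both directions versus DMSO.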

[16] = ATG_BRE_CIS: Attagene CIS-FACTORIAL HepG2 Assay for human Bone Morphogenetic Protein (BMP) Response Element (BRE) (AID 2282933); details: HepG2 BMP response element reporter, Attagene transcription factor profiling; actives raise or lower the signal
Method in brief: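 Read-out: reporter mRNA induction quantified by RT-PCR and capillary electrophoresis after 24 h chemical exposure of transfected HepG2 cells. Endogenous factor activity on the BMP response element; gain or loss fitted against DMSO baseline.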

[17] = molecular target: Retinoic acid receptor alpha (Homo sapiens) (UniProt P10276); assay: ATG_DR5_RAR_CIS: Attagene CIS-FACTORIAL HepG2 Assay for human Retinoic Acid Receptor Alpha (RARE), DR5 submotif (AID 2282934); details: HepG2 Attagene cis-factorial RARE DR5 reporter, mRNA; actives raise or lower the signal;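 on AC50: reporter responds to endogenous RAR alpha beta and gamma in HepG2 not RARA alone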
Method in brief: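 HepG2, transient cis-reporter transfection, 24 h exposure. mRNA readout: RT-PCR, FAM label, HpaI cut, capillary electrophoresis. DMSO baseline, gain/loss fitting.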

[18] = APR_HepG2_p53Act_72hr: Apredica 72-hour HepG2 Assay for p53 Activation (AID 2282923); details: high-content imaging, actives raise or lower the signal;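 further: average cellular p53 protein immunofluorescence intensity in HepG2 cells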
Method in brief: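 After 72 h with compound (ten points, 0.39 to 200 uM, final DMSO 0.5% v/v), fixed HepG2 cells were labelled with sheep anti-p53 and Hoechst 33342 and imaged; gain or loss versus DMSO scored.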

Measured: AC50

Retinoic acid receptor alpha (Homo sapiens), sequence (P10276 whole entry, looked up): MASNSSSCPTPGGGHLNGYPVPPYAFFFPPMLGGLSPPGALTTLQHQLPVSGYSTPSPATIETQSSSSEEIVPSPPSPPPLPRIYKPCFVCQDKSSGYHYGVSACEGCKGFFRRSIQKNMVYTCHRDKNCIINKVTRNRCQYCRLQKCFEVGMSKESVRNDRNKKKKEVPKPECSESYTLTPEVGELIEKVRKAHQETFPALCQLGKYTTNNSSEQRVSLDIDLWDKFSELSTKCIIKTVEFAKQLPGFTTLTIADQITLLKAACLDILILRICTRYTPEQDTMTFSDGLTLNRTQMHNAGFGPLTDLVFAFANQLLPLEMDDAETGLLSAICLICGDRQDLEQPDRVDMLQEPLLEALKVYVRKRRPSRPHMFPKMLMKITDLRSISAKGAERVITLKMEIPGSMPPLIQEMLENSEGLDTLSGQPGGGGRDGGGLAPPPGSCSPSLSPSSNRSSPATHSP
CCAAT/enhancer-binding protein beta (Homo sapiens), sequence (P17676 whole entry, looked up): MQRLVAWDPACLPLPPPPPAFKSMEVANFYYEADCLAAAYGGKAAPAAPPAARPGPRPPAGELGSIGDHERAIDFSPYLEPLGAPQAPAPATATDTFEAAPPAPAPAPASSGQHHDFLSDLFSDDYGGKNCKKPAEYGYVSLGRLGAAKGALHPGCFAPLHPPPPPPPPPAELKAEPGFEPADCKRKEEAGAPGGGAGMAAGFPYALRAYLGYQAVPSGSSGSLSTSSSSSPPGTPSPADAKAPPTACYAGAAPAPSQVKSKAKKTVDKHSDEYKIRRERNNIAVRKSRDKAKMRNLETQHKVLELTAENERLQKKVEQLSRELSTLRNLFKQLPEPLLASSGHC
Aryl hydrocarbon receptor (Homo sapiens), sequence (P35869 whole entry, looked up): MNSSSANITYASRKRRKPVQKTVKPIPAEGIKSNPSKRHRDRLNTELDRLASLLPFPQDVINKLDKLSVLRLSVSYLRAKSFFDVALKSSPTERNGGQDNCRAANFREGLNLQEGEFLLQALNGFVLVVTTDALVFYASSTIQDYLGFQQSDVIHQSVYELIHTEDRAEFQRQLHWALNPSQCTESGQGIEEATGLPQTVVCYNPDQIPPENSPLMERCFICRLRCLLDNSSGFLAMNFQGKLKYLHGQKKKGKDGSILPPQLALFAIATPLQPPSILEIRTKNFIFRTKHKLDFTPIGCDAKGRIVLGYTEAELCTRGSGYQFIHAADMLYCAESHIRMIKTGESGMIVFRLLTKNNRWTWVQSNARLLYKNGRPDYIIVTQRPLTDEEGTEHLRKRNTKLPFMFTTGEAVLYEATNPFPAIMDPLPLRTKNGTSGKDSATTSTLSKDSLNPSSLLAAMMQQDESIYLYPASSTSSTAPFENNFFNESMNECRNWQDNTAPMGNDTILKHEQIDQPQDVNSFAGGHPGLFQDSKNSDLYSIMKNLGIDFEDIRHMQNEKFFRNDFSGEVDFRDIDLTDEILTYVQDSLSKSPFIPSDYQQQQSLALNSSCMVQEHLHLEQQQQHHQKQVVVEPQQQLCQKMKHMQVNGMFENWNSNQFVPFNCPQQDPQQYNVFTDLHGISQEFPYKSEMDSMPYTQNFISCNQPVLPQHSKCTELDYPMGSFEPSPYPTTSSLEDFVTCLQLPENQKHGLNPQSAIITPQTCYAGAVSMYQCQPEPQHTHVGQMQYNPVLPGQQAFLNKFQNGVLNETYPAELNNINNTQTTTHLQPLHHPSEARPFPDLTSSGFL

O=C(O)c1ccccc1C(c1ccc(O)cc1)c1ccc(O)cc1
active: [1] 80.2 µM | [14] 64.8 µM
inactive: [2] | [3] | [4] | [5] | [6] | [7] | [8] | [9] | [10] | [11] | [12] | [13] | [14] | [15] | [16] | [17]

Cc1cc(C)c(O)c(C)c1
active: [12] 100 µM | [17] 100 µM
not listed: [10]
inactive: all other assays above

Oc1cccc(O)c1
active: [16] 29.7 µM
not listed: [10]
inactive: all other assays above

ClC1=C(Cl)C(Cl)(Cl)C(Cl)=C1Cl
active: [11] 16.9 µM | [12] 11.1 µM | [13] 6.59 µM | [14] 8.81 µM | [17] 21.4 µM
inactive: [1] | [2] | [3] | [4] | [5] | [6] | [7] | [18] | [8] | [9] | [11] | [12] | [13] | [14] | [15] | [16] | [17]

COc1ccc([N+](=O)[O-])cc1N
not listed: [10]
inactive: all other assays above

Cc1ccc(S(=O)(=O)O)c(C)c1
inactive: [10] | [11] | [12] | [13] | [14] | [15] | [16]

OC1CCC(C2CCCCC2)CC1 (stereo unspecified)
inactive: [1] | [2] | [3] | [4] | [5] | [6] | [7] | [18] | [8] | [9] | [11] | [14] | [15] | [16] | [17]
active: [13] 158 µM [middle of 4 runs] | [14] 1.32 µM and 47 µM | [15] 162 µM and 149 µM

CCCCCCCCCCCCN1CCCC1=O
active: [1] 72.4 µM | [2] 58.6 µM | [4] 62.4 µM | [5] 53.3 µM | [6] 67.2 µM | [7] 67.5 µM | [18] 61.3 µM | [8] 109 µM
inactive: all other assays above

CC(C)CCCCCCOC(=O)CCCCC(=O)OCCCCCCC(C)C
active: [14] 60.3 µM
not listed: [10]
inactive: all other assays above
